Compounds with a hit are over-represented: about 1.4% of the library has one in this group of screens.
MenB inh – inhibitors of Mycobacterium tuberculosis MenB enzyme. inhibition, % (no concentration beside the values). 0.43% of 100,000 active. MenB enzyme assay, absorbance read-out. P9WNP5; in the data active = inhibition above about 21%, passing the limit was not always enough
AID504770 – growth inhibitors of E. coli YBA685 in a screen for V. cholerae RctB (chromosome II replication) inhibitors. E. coli YBA685 rctB-dependent plasmid, OD600 growth, 3 h; stronger effect = lower value. z-score (test concentration not listed). 0.27% of 130,000 active. AID 504770; in the data active = z-score below about -2, passing the limit was not always enough
PV pol inh – inhibitors of poliovirus RNA polymerase binding and polymerization. % elongation, % (compound at 16.7 µg/mL). poliovirus polymerase elongation, fluorescence polarization; stronger effect = lower value. 0.66% of 150,000 active. P03300; in the data active = % elongation below about 90%
Target sequence (P03300 1749-2209 limits assumed): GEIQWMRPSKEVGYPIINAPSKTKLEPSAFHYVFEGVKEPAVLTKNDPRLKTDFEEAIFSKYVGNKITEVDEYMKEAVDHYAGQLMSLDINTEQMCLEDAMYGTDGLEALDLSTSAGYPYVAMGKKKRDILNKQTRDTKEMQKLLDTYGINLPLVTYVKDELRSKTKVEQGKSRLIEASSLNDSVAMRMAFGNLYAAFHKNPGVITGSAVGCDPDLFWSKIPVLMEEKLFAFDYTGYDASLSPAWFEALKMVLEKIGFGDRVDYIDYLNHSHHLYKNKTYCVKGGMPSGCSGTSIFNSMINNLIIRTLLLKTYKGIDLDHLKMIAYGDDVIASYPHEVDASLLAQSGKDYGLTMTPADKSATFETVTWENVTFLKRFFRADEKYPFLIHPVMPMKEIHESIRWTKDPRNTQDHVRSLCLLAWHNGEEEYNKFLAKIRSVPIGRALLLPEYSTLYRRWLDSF
MbtI inh – blocks the Mycobacterium tuberculosis siderophore enzyme MbtI; P9WFX0; purified MbtI enzyme, fluorescence intensity read-out; inhibition, % (no concentration beside the values); 0.89% of 100,000 active; in the data active = inhibition mostly above about 56%, no sharp cut-off; inactive = mostly below about 77%
* = called active by the depositor; . = not tested or not shown; ! = not active in a repeat.

SMILES	MenB inh	AID504770	PV pol inh	MbtI inh
COc1cccc(C2CC(=O)NC(SC)=C2C#N)c1 (centres undefined)	-13	-0.75	104	-8
Nc1ccc2nc(CCCO)[nH]c2c1	28	0.75	54*	59
O=C(Sc1cccs1)C1COc2ccccc2O1 (centres undefined)	.	-2.3*	.	.
Cc1cc2nc(N3C(=N)SCC3=O)sc2cc1C	-54	0.35	106	2
O=C(Cc1n[nH]c(=O)c2ccccc12)NCc1ccccc1	28	-0.25	101	-6
CCNc1nc(-c2ccccc2)cs1	.	-0.05	.	.
COc1ccc2c(c1)Cc1sc(NC(=O)c3ccccc3C)nc1-2	.	.	83*	.
Cc1ccc(NC(=O)/C(CN(C)C2CCCCC2)=N\O)cc1	0	-0.65	100	-2
CCCCC1(O)CCN(Cc2ccccc2)CC1	.	-0.45	.	.
O=c1cc(O)c2ccccc2[nH]1	-155	-0.85	101	55
Cc1ccc(NC2=C(c3ccc(C(F)(F)F)cc3)C(=O)c3ccccc32)cc1C	.	.	81*	.
CCOC(=O)c1ccccc1NC(=O)c1nn(-c2ccccc2OC)c(=O)c2ccccc12	.	0.3	.	.
Cc1sc(NC(=O)C2CC2)c(C#N)c1C	-50	-0.7	95	90*
O=C1CS/C(=N\c2nccs2)N1	-28	-2.8*	117	-1
Oc1ccc(NC(=S)Nc2ccc(O)cc2)cc1	-4	-0.1	106	-4
CCN1C(=O)N(COC(C)=O)C2C1N(CC)C(=O)N2COC(C)=O (centres undefined)	-39	-0.6	105	-8
C=Cc1ccc2c(c1)N(C)C(=C)S2	.	-0.7	104	62*
C=C(C)c1ccccc(=O)c1O	.	-5*	.	.
COc1cccc(NC(=O)Cn2ccc3c(OC)cccc3c2=O)c1	-4	-0.25	102	54
O=C1CC(Cc2ccccc2)C(=O)N1Cc1ccco1 (centres undefined)	36*	-0.2	100	-10
CCC1CCCCN1C(=O)c1cc2ccccc2oc1=O (centres undefined)	-8	-0.85	59*	.
O=C(CCNS(=O)(=O)c1ccccc1)N1CCCC1	2	0.25	102	-8
O=S(N=C(c1ccccc1)c1ccccc1)c1ccccc1 (centres undefined)	-21	-0.75	101	68*
FC(F)Sc1nnc2sc3ccccc3n12	-28	-1.1	102	-5
N#CC1=C(SCc2ccccc2)SC(CO)NC1=O (centres undefined)	38*	0.5	100	11
SMILES	MenB inh	AID504770	PV pol inh	MbtI inh
COc1cccc(C=C2C(=O)N(C)C(=S)N(C)C2=O)c1OC	-76	0.75	95	93*
CCOc1ccc(C(=O)NC(C(=O)Nc2ccc(S(=O)(=O)N(C)C)cc2)C(C)C)cc1 (centres undefined)	-29	-5*	102	4
CCCNc1nc(Cl)nc(Cl)n1	-56	0.55	101	-2
CC(C)(C)C1CCc2onc(C(=O)Nc3sc4c(c3C#N)CCCC4)c2C1 (centres undefined)	.	.	82*	.
COc1ccc(S(=O)(=O)N(CCc2ccccc2)CC(=O)N2CCN(C)CC2)cc1Cl	-22	0.55	101	-9
NS(=O)(=O)c1ccc(CCNC(=O)CSc2nc3ccccc3c(=O)n2C2CCCC2)cc1	-28	-0.65	102	8
Cc1c(-c2nc(-c3ccccc3)no2)nnn1-c1ccc(F)c(Cl)c1	.	.	81*	.
C=CCn1c(SC)nc2sc(CC)cc2c1=O	-59	0.3	103	4
O=C(Cn1cc(SCc2ccc(C(F)(F)F)cc2)c2ccccc21)N1CCCCC1	.	.	44*	.
CCOC(=O)c1cn(CC)c2cc(N3CCCC3)c(F)cc2c1=O	4	0	104	-2
FC(F)(F)c1cccc(N2CCN(C(=S)Nc3ccc4c(c3)OCO4)CC2)c1	-35	0.95	99	3
CC(C)c1nnc(NC(=O)C2CCN(C(=O)c3ccco3)CC2)s1	-58	2.3	105	64
C/C(=N\NC(=O)c1nc(Cl)c(Cl)c(N)c1Cl)c1cc(O)ccc1O	-19	1.4	105	56*
CCS(=O)(=O)Nc1ccc(OC)c(Cl)c1	-52	-0.35	100	-19
C/C(=C\C(=O)c1ccc(Cl)cc1)N1CCOCC1	-27	-0.85	103	7
S=c1[nH]c2ccccc2n1CCc1ccccc1	-57	1.3	67*	81*
N#Cc1ccccc1Cn1c(=O)n(-c2ccccc2)c(=O)c2ccc(C(=O)NCc3ccco3)cc21	-17	-0.1	100	-11
O=C1CC(NC(=O)c2ccc(Cl)cc2)C(=O)N1 (centres undefined)	.	-0.1	102	79*
O=C(/C=C/c1ccccc1)Oc1nc2ccccc2s1	3	0.3	85*	.
COC(=O)C1=C(O)/C(=C\c2ccc(Br)cc2)N=C1C	-10	-0.5	101	1
N#CCCN1C(=O)c2cccc3c(Cl)ccc1c23	.	0.4	101	-3
OCC(O)C(O)C(O)C(O)c1nc2ccccc2[nH]1 (centres undefined)	-16	-0.15	62*	-12
O=c1cc(CNC2CCCCC2)c2ccccc2[nH]1	30*	0.4	99	72
CN(C)C(=S)SSC(=S)N(C)C	8	-0.85	101	87*
CCC(=O)n1nc(-c2ccco2)nc1SCc1ccccc1	-6	-1.2	101	-10
SMILES	MenB inh	AID504770	PV pol inh	MbtI inh
CN(Cc1nc2ccccc2c(=O)[nH]1)C(=O)COc1ccc2c(c1)CCC2	-35	1.5	55*	-12
CCCN1CCC(NC(=O)c2ccc(F)cc2Cl)CC1	-3	-0.6	102	-9
CCCNCc1ccccc1	32*	-0.1	99	-2
Oc1ccccc1C(=S)N1CCN(C(=S)c2ccccc2O)CC1	-46	-0.45	101	94*
CCCc1n[nH]c2c1/C(=N\O)CC(c1ccccc1)C2 (centres undefined)	.	-0.2	101	-8
O=C(COc1ccc(-c2ccccc2)cc1)NCc1cccnc1	.	0.05	101	-15
CC(C)C(=O)Nc1ccc2nc(SCC(=O)N3CCc4ccccc43)sc2c1	.	.	83*	.
Cc1ccc(C2=NS(=O)(=O)N(C)C(C(=O)Nc3sc4c(c3C(N)=O)CCCC4)=C2)cc1	-67	-0.15	94	58*
CC1=C/C(=N/OC(=O)c2ccccc2)C=CC1=O	-47	-1	102	0
O=C(O)c1cc2c(cn1)[nH]c1ccccc12	0	-3.5*	106	116
COc1cc2cc3c4cc(OC)c(OC)cc4cc[n+]3c(C)c2cc1OC	3	-0.35	88*	55
Cc1ccc(NC(=O)Cc2coc3ccc4ccccc4c23)nc1	-27	-0.45	103	27
CC(=O)N1CCN(C(=S)c2ccc(-c3ccc(C)cc3)o2)CC1	2	-0.05	96	80
N#CCc1ncc(-c2cc3cc(Br)ccc3oc2=O)s1	.	1.4	.	-2
CN=C1S/C(=C\c2ccc(Cl)cc2)C(=O)N1C	6	0.05	88*	6
CCn1c(O)c(N=NC(N)=S)c2ccccc21	-66	0.05	76*	78
C=CCN1C(=O)/C(=C\c2ccc(OC)cc2)C(=O)NC1=S	-160	-0.8	99	95*
CCOC(=O)CCc1c(CC(=O)OCC)c[nH]c1/C=N/O	-21	-0.25	50*	-9
CN(C)S(=O)(=O)c1ccc2c(c1)oc(=O)n2C	27*	1.6	105	5
